Several values for one entry are separate records, joined by “and”; a condition that tells them apart may be missing. Identical values can stand only once. Some structures have more than one record in an assay (separate samples or runs), and their calls can disagree. Activity calls are given as the source filed them. Unless noted, the call rests on the fitted dose curve; in most records, active means well fitted curve in the direction sought with a large enough effect in the repeat runs; inconclusive means weak or mixed curves; inactive means no such curve, though single readings can be large; an effect the other way counts as inactive or inconclusive.
Assays:
[1] = qHTS assay for small molecules that induce genotoxicity in human embryonic kidney cells expressing luciferase-tagged ATAD5 (AID 651632); further: on the % scale 0 is the no-effect control and ±100 the full control effect; nearly all actives have a fitted effect of over 15% in size
In short: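 Luminescent reporter readout, HEK293T ATAD5-luc line: 16 hr drug exposure (37C, 5% CO2) followed by Amplite, 30 min RT.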

[2] = qHTS assay for small molecule agonists of the p53 signaling pathway - cell viability (AID 651633; calls by dose curve; further: nearly all actives have a fitted effect of over 30% in size; further: potency means the concentration at half of the fitted maximal effect)
In short: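 p53RE-bla cells, seeded at 4,000 per well and rested 5 h at 37 C/5% CO2, received compounds in DMSO for 16 h at 37 C. CellTiter-Glo was then added, and luminescence was read after 30 min at room temperature to gauge cytotoxicity.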

[3] = qHTS assay for small molecule disruptors of the mitochondrial membrane potential - cell viability (AID 720634; calls by dose curve;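 further: human HepG2 liver cancer cells; series mostly up to about 83 µM; on the % scale 0 is the no-effect control and ±100 the full control effect; nearly all actives have a fitted effect of over 20% in size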)
In short: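 HepG2, 1 hr compound, 37 C. ATP luminescence via CellTiter-Glo, 30 min RT, same well as m-MPI.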

[4] = qHTS assay to test for compound auto fluorescence at 590 nm (red) in HepG2 cells (AID 720674); further: on the % scale 0 is the no-effect control and ±100 the full control effect
In short: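 Rose Bengal sodium served as the red fluorophore standard. HepG2 monolayers (overnight attachment, MEM with 10% FBS) were exposed to test compounds for 1 hr at 37 C and read at Ex 540/Em 590 nm.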

[5] = qHTS assay to test for compound auto fluorescence at 535 nm (green) in HepG2 cells (AID 720675); further: on the % scale 0 is the no-effect control and ±100 the full control effect
[6] = qHTS assay to test for compound auto fluorescence at 460 nm (blue) in HEK293 cells (AID 720678); further: on the % scale 0 is the no-effect control and ±100 the full control effect
In short: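 Intrinsic compound fluorescence is recorded in live HEK293 cultures after overnight incubation at 37C, 5% CO2, using excitation 405 nm and emission 460 nm. Values are referenced to triamterene.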

[7] = qHTS assay to test for compound auto fluorescence at 590 nm (red) in HEK293 cells (AID 720679); further: on the % scale 0 is the no-effect control and ±100 the full control effect
In short: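 Red autofluorescence, HEK293 cells: 2,000 cells/well; attach 4-5 hr 37C; add 23 nL cpd or DMSO; incubate o/n 37C 5% CO2; read Ex540/Em590; Rose Bengal sodium reference.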

[8] = qHTS assay to test for compound auto fluorescence at 535 nm (green) in HEK293 cells (AID 720680); further: on the % scale 0 is the no-effect control and ±100 the full control effect
[9] = qHTS assay to test for compound auto fluorescence at 460 nm (blue) in HEK293 cell free culture (AID 720681); further: on the % scale 0 is the no-effect control and ±100 the full control effect
In short: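 Test compounds were pinned into cell-free culture medium (DMEM with 10% FBS) and fluorescence was read directly at Ex/Em 405/460 nm. Signals were expressed as fluorescence equivalents of triamterene, with DMSO vehicle as control.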

[10] = qHTS assay to test for compound auto fluorescence at 535 nm (green) in HEK293 cell free culture (AID 720682); further: on the % scale 0 is the no-effect control and ±100 the full control effect
In short: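 Green-label autofluorescence (485 nm excitation, 535 nm emission) measured on compound added to cell-free culture medium (DMEM, 10% FBS). Output is expressed relative to fluorescein.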

[11] = qHTS assay to test for compound auto fluorescence at 590 nm (red) in HEK293 cell free culture (AID 720683); further: on the % scale 0 is the no-effect control and ±100 the full control effect
In short: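 Tox21 10K library compounds were pinned into cell-free DMEM with 10% FBS and fluorescence was read at excitation 540 nm. Activity is expressed as Rose Bengal sodium equivalency.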

[12] = qHTS assay to test for compound auto fluorescence at 590 nm (red) in HepG2 cell free culture (AID 720684); further: on the % scale 0 is the no-effect control and ±100 the full control effect
In short: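 Measured in medium alone (MEM containing 10% FBS) following pintool addition of compound; emission at 590 nm with 540 nm excitation, referenced to Rose Bengal sodium.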

[13] = qHTS assay to test for compound auto fluorescence at 460 nm (blue) in HepG2 cell free culture (AID 720685); further: on the % scale 0 is the no-effect control and ±100 the full control effect
In short: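 Compound (23 nL) or DMSO pinned into cell-free MEM with 10% FBS; blue fluorescence read at 405/460 nm excitation/emission, expressed as auto-fluorescence equivalency to triamterene.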

[14] = qHTS assay to test for compound auto fluorescence at 535 nm (green) in HepG2 cell free culture (AID 720686); further: on the % scale 0 is the no-effect control and ±100 the full control effect
[15] = qHTS assay to test for compound auto fluorescence at 460 nm (blue) in HepG2 cells (AID 720687); further: on the % scale 0 is the no-effect control and ±100 the full control effect
In short: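 Cells (2,000/well in MEM with 10% FBS) attached overnight at 37 C, then were exposed to compound or DMSO for 1 hr at 37 C, 5% CO2. Fluorescence read at Ex/Em 405/460 nm, expressed as triamterene-equivalent signal.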

[16] = target: Glucocorticoid receptor (Homo sapiens) (UniProt P04150); assay: qHTS assay to identify small molecule agonists of the glucocorticoid receptor (GR) signaling pathway (AID 720691; active means well fitted activation curve with a large enough effect in the signal ratio in the repeat runs, not every such curve was filed as active; inconclusive means weak or mixed curves, or effect the other way; inactive means no such curve, though single readings can be large or run the other way; the % refers to the signal ratio; further: potency means the concentration at half of the fitted maximal effect)
Sequence of Glucocorticoid receptor (Homo sapiens) (P04150 whole entry, looked up): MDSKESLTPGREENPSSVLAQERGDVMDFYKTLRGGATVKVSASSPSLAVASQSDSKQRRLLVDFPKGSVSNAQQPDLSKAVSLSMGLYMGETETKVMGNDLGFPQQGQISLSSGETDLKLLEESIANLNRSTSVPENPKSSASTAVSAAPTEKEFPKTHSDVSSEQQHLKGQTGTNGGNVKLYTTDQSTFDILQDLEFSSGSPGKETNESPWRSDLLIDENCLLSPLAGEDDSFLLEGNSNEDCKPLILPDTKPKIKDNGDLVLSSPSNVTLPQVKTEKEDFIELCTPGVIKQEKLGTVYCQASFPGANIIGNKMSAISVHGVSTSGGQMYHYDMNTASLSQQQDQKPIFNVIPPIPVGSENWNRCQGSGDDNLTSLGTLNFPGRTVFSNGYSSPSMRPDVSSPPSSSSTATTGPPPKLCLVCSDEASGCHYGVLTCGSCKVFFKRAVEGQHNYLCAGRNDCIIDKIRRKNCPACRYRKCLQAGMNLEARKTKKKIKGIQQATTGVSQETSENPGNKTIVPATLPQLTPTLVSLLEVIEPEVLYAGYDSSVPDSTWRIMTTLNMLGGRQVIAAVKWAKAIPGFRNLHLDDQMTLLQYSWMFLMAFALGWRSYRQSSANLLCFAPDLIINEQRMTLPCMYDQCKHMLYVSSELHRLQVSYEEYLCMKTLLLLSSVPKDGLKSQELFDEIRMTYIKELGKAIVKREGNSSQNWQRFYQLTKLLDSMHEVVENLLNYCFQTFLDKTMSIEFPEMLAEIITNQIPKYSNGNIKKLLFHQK
In short: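 qHTS in GR-bla HeLa cells: 4 h settling at 37 C/5% CO2, 18 h compound incubation at 37 C, 2 h LiveBLAzer B/G FRET substrate at room temperature, fluorescence intensity measured.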

[17] = target: Glucocorticoid receptor (Homo sapiens) (UniProt P04150); assay: qHTS assay to identify small molecule antagonists of the glucocorticoid receptor (GR) signaling pathway (AID 720692; active means well fitted inhibition curve with a large enough effect in the signal ratio in the repeat runs, not every such curve was filed as active; inconclusive means weak or mixed curves, or effect the other way; inactive means no such curve, though single readings can be large or run the other way; the % refers to the signal ratio; further: potency means the concentration at half of the fitted maximal effect)
In short: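 Inhibition of glucocorticoid signalling is measured in HeLa cells with a GRE-controlled beta-lactamase reporter; cells are co-treated with compound and 5 nM dexamethasone (final) for 18 h before FRET substrate readout.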

[18] = qHTS assay for small molecules that induce genotoxicity in human embryonic kidney cells expressing luciferase-tagged ATAD5 - cell viability (AID 651634; calls by dose curve; further: nearly all actives have a fitted effect of over 25% in size; further: potency means the concentration at half of the fitted maximal effect)
In short: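 Viability read: CellTiter-Fluor fluorescence, 30 min at 37C. Cells: HEK293T, luciferase-tagged ATAD5. Exposure: 15.5 hr, 37C, 5% CO2, compound or DMSO vehicle.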

[19] = qHTS assay for small molecule disruptors of the mitochondrial membrane potential (AID 720635); further: potency means the concentration at half of the fitted maximal effect
In short: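 HepG2 cells (2,000/well) attached overnight at 37C, then took compound for 1 hr at 37C, 5% CO2. Mito-MPS dye was added for 30 min; fluorescence was read at 490/535 nm (monomers) and 540/590 nm (aggregates).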

CC(C)(C)c1ccc(C(O)CCCN2CCC(C(O)(c3ccccc3)c3ccccc3)CC2)cc1 (stereo not given)
active: Potency [2] 29.8 µM and 18.8 µM
inactive: Potency [1] | Potency [3] | Potency [4] | Potency [5] | Potency [6] | Potency [7] | Potency [8] | Potency [9] | Potency [10] | Potency [11] | Potency [12] | Potency [13] | Potency [14] | Potency [15] | Potency [16] | Potency [17]

CCOC(=O)c1ccc(C2CCC(NC[C@H](O)COc3ccc(O)c(NS(C)(=O)=O)c3)CC2)cc1 (stereo not given in full)
inactive: Potency [1] | Potency [18] | Potency [3] | Potency [4] | Potency [5] | Potency [6] | Potency [7] | Potency [8] | Potency [9] | Potency [10] | Potency [11] | Potency [12] | Potency [13] | Potency [14] | Potency [15]

CCCCCCCCCCCCOCCOCCOCCOCCOCCOCCOCCOCCOCCO
inactive: Potency [1] | Potency [4] | Potency [5] | Potency [6] | Potency [7] | Potency [8] | Potency [9] | Potency [10] | Potency [11] | Potency [12] | Potency [13] | Potency [15]
active: Potency [2] 26.6 µM | Potency [19] 19.7 µM

O=C1CCc2cc(OCCCCc3nnnn3C3CCCCC3)ccc2N1
inactive: Potency [1] | Potency [18] | Potency [3] | Potency [4] | Potency [5] | Potency [6] | Potency [7] | Potency [8] | Potency [9] | Potency [10] | Potency [11] | Potency [12] | Potency [13] | Potency [14] | Potency [15] | Potency [16]

CC1(C)[C@@H](O)CC[C@]2(C)[C@H]3C(=O)C=C4[C@@H]5C[C@@](C)(C(=O)O)CC[C@]5(C)CC[C@@]4(C)[C@]3(C)CC[C@@H]12
inactive: Potency [1] | Potency [18] | Potency [3] | Potency [4] | Potency [5] | Potency [6] | Potency [8] | Potency [9] | Potency [10] | Potency [11] | Potency [13] | Potency [14] | Potency [15]
active: Potency [17] 23.9 µM and 21.3 µM and 43.2 µM
23.7 µM (active) and inactive: Potency [2]

Nc1nc(-c2ccccc2)cs1
inactive: Potency [2] | Potency [18] | Potency [3] | Potency [4] | Potency [5] | Potency [6] | Potency [7] | Potency [8] | Potency [9] | Potency [10] | Potency [11] | Potency [12] | Potency [13] | Potency [14] | Potency [16]

CN1CCC[C@@H]1CCO[C@](C)(c1ccccc1)c1ccc(Cl)cc1
inactive: Potency [2] | Potency [18] | Potency [3] | Potency [4] | Potency [5] | Potency [6] | Potency [7] | Potency [8] | Potency [9] | Potency [10] | Potency [11] | Potency [12] | Potency [13] | Potency [14] | Potency [15]

O=C(O)c1cc(O)c2ccccc2c1O
active: Potency [2] 30.6 µM
inactive: Potency [1] | Potency [18] | Potency [4] | Potency [5] | Potency [6] | Potency [7] | Potency [8] | Potency [9] | Potency [10] | Potency [11] | Potency [12] | Potency [14]

COc1ccc2cc1Oc1ccc(cc1)C[C@H]1c3c(cc4c(c3Oc3cc5c(cc3OC)CCN(C)[C@@H]5C2)OCO4)CCN1C
inactive: Potency [1] | Potency [2] | Potency [3] | Potency [4] | Potency [5] | Potency [6] | Potency [8] | Potency [9] | Potency [10] | Potency [11] | Potency [12] | Potency [16] | Potency [17]
active: Potency [18] 29.8 µM

CCO[C@@H]1O[C@H](C(COCc2ccccc2)OCc2ccccc2)[C@H](OCc2ccccc2)[C@H]1O (stereo not given in full)
active: Potency [19] 11.4 µM
inactive: Potency [1] | Potency [2] | Potency [18] | fluorescence, relative to Rose Bengal [4] -0.664% [at 18.6 µM] | fluorescence, % of fluorescein control [5] -0.0707% [at 18.6 µM] | fluorescence, % of triamterene [6] -0.0314% [at 18.6 µM] | fluorescence, % of fluorescent control [7] 0.894% [at 18.6 µM] | fluorescence, % of fluorescein [8] -0.012% [at 18.6 µM] | fluorescence, % of fluorescent control [9] 0.118% [at 18.6 µM] | activity change [10] -0.0677% [at 18.6 µM, stronger effect = higher value] | fluorescence, % of fluorescent control [11] -0.0196% [at 18.6 µM] | fluorescence, % of fluorescent control [13] -0.0414% [at 18.6 µM] | fluorescence, % of fluorescein control [14] -0.102% [at 18.6 µM] | fluorescence, % of fluorescent control [15] -0.0213% [at 18.6 µM] | Potency [16]

c1ccc(C(O[C@@H]2CCCN(CCc3ccc4c(c3)OCO4)C2)c2ccccc2)cc1
inactive: Potency [1] | Potency [2] | Potency [18] | Potency [4] | Potency [5] | Potency [6] | Potency [7] | Potency [8] | Potency [9] | Potency [10] | Potency [11] | Potency [12] | Potency [13] | Potency [15] | Potency [16]

COc1cccc2c1C(=O)c1c(O)c3c(c(O)c1C2=O)C[C@@](O)(C(C)=O)C[C@@H]3O[C@H]1C[C@H](N)[C@H](O)[C@H](C)O1
active: Potency [18] 9.44 µM and 30.8 µM | Potency [19] 1.5 µM and 4.35 µM | Potency [16] 3.01 µM [inconclusive] and 49.3 µM [inconclusive]
inactive: Potency [3] | Potency [6] | Potency [7] | Potency [8] | Potency [9] | Potency [10] | Potency [11] | Potency [12] | Potency [13] | Potency [14]

CN1CCN(Cc2cc(-c3ccc4[nH]c(=O)oc4c3)co2)[C@@H](c2ccc(F)cc2)C1
active: Potency [19] 14.8 µM | Potency [17] 42 µM
inactive: Potency [1] | Potency [2] | Potency [3] | Potency [4] | Potency [5] | Potency [6] | Potency [7] | Potency [8] | Potency [9] | Potency [10] | Potency [11] | Potency [12] | Potency [13] | Potency [14] | Potency [16]

CC[C@H](C)COC(=O)/C=C/c1ccc(N=Cc2ccc(OC)cc2)cc1
inactive: Potency [2] | Potency [18] | Potency [4] | Potency [5] | Potency [6] | Potency [8] | Potency [9] | Potency [10] | Potency [11] | Potency [12] | Potency [13] | Potency [15] | Potency [16] | Potency [17]
active: Potency [19] 30.6 µM

Nc1cc(Cl)c(O)c(Cl)c1
inactive: Potency [1] | Potency [18] | Potency [3] | Potency [4] | Potency [5] | Potency [7] | Potency [8] | Potency [10] | Potency [11] | Potency [12] | Potency [13] | Potency [14] | Potency [15] | Potency [16]
active: Potency [19] 7.7 µM

— PubChem BioAssay (Tox21)
